PubChem BioAssay AID504594 (Broad Institute, 2011)
The campaign covered roughly 2,000 compounds. Fewer than 10 were called active. Only a sample is shown. Unmarked numbers belong to inactive results.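 The calls were made as follows: active = growth inhibition of at least 75% in every replicate, which also brings the mean inhibition to 75% or more; inconclusive = mean inhibition 75% or more but some replicate under 75%; inactive = the rest.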

Assay: reduced viability of yeast carrying PfHsp90 – S. cerevisiae, BacTiter-Glo luminescence, antimalarial PfHsp90 inhibitor project, primary screen (AID 504594);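 also: 0% = DMSO neutral control wells and 100% = 20 µM radicicol control wells; higher value means stronger growth inhibition because the sign is flipped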
Conditions: S. cerevisiae expressing PfHsp90, BacTiter-Glo growth, 48 h; at 9.4 µM; stronger effect = higher value

SMILES	growth inhibition
COc1ccc(C(=O)[C@H]2[C@H]3C(=O)N(c4ccccc4)C(=O)[C@H]3C3C=CC=NN32)cc1 (some centres undefined)	15.9%
CC(C)c1ccc(/C=C/C(=O)O)cc1	-10.9%
COc1cc2c(cc1OC)C1(CCCC1)CNC2c1cccc([N+](=O)[O-])c1 (centres undefined)	-7.37%
COc1ccc(C2NC(=O)c3ccccc3N2)cc1OC (centres undefined)	-3.61%
Oc1ccc(COCc2ccccc2)c2cccnc12	-6.18%
O=C1C=CC(=O)C(C2=C3C(=O)N(CCc4ccccc4)CC(=O)N3CCC2)=C1	0.713%
O=CNC1CCCc2c1[nH]c1ccc(Cl)cc21 (centres undefined)	-7.59%
CC(C)CN1CC(C(=O)O)CC1=O (centres undefined)	-3.33%
Cc1csc(-c2coc3cc(O)cc(C)c3c2=O)n1	23.5%
CN(Cc1c(C(=O)N(C)Cc2ccccc2)nc2ccccn12)CC1Cc2ccccc2O1 (centres undefined)	11.4%
C[N+]12CCCCC1C(COC(=O)c1ccc3c(c1)OCO3)CCC2 (centres undefined)	1.34%
OCCC1CN(Cc2ccccc2-c2ccco2)CCN1C1CCCC1 (centres undefined)	-5.78%
CCC(C)n1ncn(-c2ccc(N3CCN(c4ccc(OCC5COC(Cn6cncn6)(c6ccc(Cl)cc6Cl)O5)cc4)CC3)cc2)c1=O (centres undefined)	-1.74%
Cn1c(SCC(=O)c2ccccc2)nnc1-c1ccncc1	0.861%
O=[N+]([O-])c1ccc(O)c2ncccc12	93.7% (active)
Cc1c(Cc2ccccc2)c(=O)oc2c(CN(C)C)c(O)c(Cl)cc12	-2.33%
Cc1oc(/C=N/NC(=O)CC2(C)OCCO2)cc1Br	-11.1%
O=C(O)c1ccccc1OCCOc1ccccc1	3.6%
Nc1nc2c(nc(SCc3ccccc3Br)n2C2OC(CO)C(O)C2O)c(=O)[nH]1 (centres undefined)	-22.3%
COC(=O)CN1C(=S)N(c2ccc(F)cc2)C(=O)C1CC(=O)Nc1ccccc1 (centres undefined)	9.33%
CC(C)(C)OC(=O)COc1cc(OCC(=O)OC(C)(C)C)c2c(=O)cc(-c3ccccc3)oc2c1	-8.59%

SMILES	growth inhibition
O=c1nc2cccc3c2=c(/c1=C(\O)c1ccccc1)c1ccccc1c3=O	-23.6%
NS(=O)(=O)c1ccc(CCNC(=O)C2CCCN2C(=O)OCc2ccccc2)cc1 (centres undefined)	-1.5%
COc1cc(NC(=O)N[C@@H](Cc2ccccc2)C(=O)O)cc(OC)c1	5.35%
O=Cc1ccc(N2CCCCC2)cc1	-3.18%
c1ccc(-c2ccc(C(c3ccccc3)n3ccnc3)cc2)cc1 (centres undefined)	91.6% (active)
Oc1c(Cl)cc(Cl)c(Cl)c1Cc1c(O)c(Cl)cc(Cl)c1Cl	104% (active)
O=C(Cc1ccccc1[N+](=O)[O-])NCc1ccncc1	15%
CCc1ccc(CN(C)Cc2nc(Cc3ccccc3)no2)nc1	-0.638%
O=C1c2ccccc2C(=O)N1/N=C/c1ccc(Oc2ccc([N+](=O)[O-])cn2)cc1	4.52%
COCc1cc(=O)[nH]c(/N=C(\N)Nc2ccc(Oc3ccccc3)cc2)n1	-12.9%
CCc1nc2ccccc2n1Cc1ccc(OC)c(OC)c1	2.55%
CC(=O)OCC(OC(C)=O)C(OC(C)=O)C(OC(C)=O)C(=O)Nc1cccc(C)c1 (centres undefined)	-0.0548%
CC12CCC(C(=O)NCc3ccccn3)(OC1=O)C2(C)C (centres undefined)	-9.47%
CC12CC(c3ccccc3O1)C(C(=O)N1CCOCC1)C(=O)N2 (centres undefined)	-11.3%
CC(C)(C)NCC(O)COc1ccccc1C(=O)CCc1ccccc1 (centres undefined)	-4.71%
Cc1ccc2c(c1)c(C)cc(=O)n2CCC(=O)O	-4.29%
CCOC(=O)c1ccc(N2C(=O)C(CC(=O)NC)N(CCc3ccc(OC)c(OC)c3)C2=S)cc1 (centres undefined)	8.13%
O=C(CN1C(=O)/C(=C/c2cccc(Br)c2)SC1=S)Nc1cccnc1	-5.73%
C=C(C)c1nc2cc(OC)c(OC)cc2c(=O)o1	12.6%
CCc1cc2c(=O)c(-c3nc(C)cs3)c(CCCC(=O)O)oc2cc1O	-4.53%
C#CCOc1ccc2c(C)cc(=O)oc2c1	-0.459%

SMILES	growth inhibition
CCOCCn1c(C(C)O)nc2ccccc21 (centres undefined)	-8.58%
CN(C)CCOc1ccc(Cl)cc1C(C)(C)C	-0.977%
CC(C)Cc1ccc(C(C)C(=O)Nc2ccc(O)cc2)cc1 (centres undefined)	-4.11%
COC1CCN(Cc2cn(Cc3ccccc3)nc2-c2cc3ccccc3o2)CC1	3.22%
CC(C)N(C(=O)Cc1ccccc1[N+](=O)[O-])C(C)C	4.35%
Cc1ccc2c(CN3CCN(Cc4ccc5c(c4)OCO5)CC3)cc(=O)oc2c1C	0.516%
CCOc1ccc(C(=O)C(C)=O)c(OCC)c1	10.5%
CC(C)NS(=O)(=O)c1ccc(OCC(=O)Nc2cccc(F)c2)cc1	4.62%
Clc1ccc2c(c1)[C@H]1OCC[C@H]1[C@@H](c1ccco1)N2	1.42%
CC(=O)Nc1ccc(OS(=O)(=O)c2c(C)cc(C)cc2C)cc1	10.9%
Cc1ccc2ncnc(NCCCCCC(=O)O)c2c1	4.2%
CC(=O)NC(Cc1c[nH]c2ccccc12)C(=O)N/N=C/c1ccccc1 (centres undefined)	13.4%
CC(C)CC(=O)NC(NC(=O)CC(C)C)c1cccc([N+](=O)[O-])c1	2.96%
COC(=O)c1[nH]c(=O)c2ccccc2c1O	-11.7%
COc1ccc(C(=O)O)cc1F	-4.03%
Cc1cccc(Oc2coc3cc(OC(=O)c4cncc(Br)c4)ccc3c2=O)c1	-0.933%
COc1cc(CNc2ccc(C)c(C)c2)cc(OC)c1OC	13.4%
O=C(Cc1cccc2ccccc12)N1CC[C@@]2(O)CCCC[C@H]2C1	-9.85%
COc1cccc(N2CC34C=CC(O3)C(C(=O)O)C4C2=O)c1 (centres undefined)	-1.36%
CCOC(=O)NN1C(=O)c2ccccc2NC1c1ccc(OC)c(OC)c1 (centres undefined)	-6.91%
O=C(Nc1ccc(F)c([N+](=O)[O-])c1)c1ccc2c(c1)OCCO2	-4.38%

SMILES	growth inhibition
Cn1nc(-c2ccc(Cl)cc2)nc2c(=O)n(C)c(=O)nc1-2	104% (active)
O=c1c2ccccc2nc2n1CCCN2	6.84%
COc1ccc(C(=O)NCC2OCCc3ccccc32)cc1 (centres undefined)	-3.22%
COc1cccc(N2C(=O)[C@H]3C(C(=O)c4cnccn4)=NN[C@H]3C2=O)c1	-1.02%
COc1cc2c(cc1O)CCN(C(=O)c1ccco1)C2C (centres undefined)	3.62%
CCc1cc2c(C)cc(=O)oc2cc1OC(=O)C1CCCN1C(=O)OC(C)(C)C (centres undefined)	5.63%
Fc1cccc(Cc2noc(CN3CCN(c4cnccn4)CC3)n2)c1	-2%
CC(=O)Oc1ccc(C2OC(=O)c3ccccc3N2C(C)=O)cc1 (centres undefined)	-6.47%
C=CCNC(=O)c1ccc(-c2cccc([N+](=O)[O-])c2)o1	0.359%
O=C(c1ccc(Cl)cc1)C1CCCN(Cc2ccc(Oc3ncccn3)cc2)C1 (centres undefined)	-7.65%
Cc1nc(N)sc1C(=O)N/N=C/c1ccco1	-1.68%
CCSc1nc(O)c(C2OC(=O)c3c2ccc(OC)c3OC)c(=O)n1CC (centres undefined)	9.9%
Cc1ccc2[nH]c3c(c2c1)CN(C(=O)CN1CCSCC1)CC3	-8.61%
O=Cc1ccccc1Oc1ccccc1	-0.351%
COC(=O)c1ccccc1NC(=O)NCc1ccccc1	-7.31%
Cc1ccsc1C1NC(=O)c2ccccc2N1 (centres undefined)	-12.4%
CC(=O)c1ccc(CCCCCCCCCC(=O)O)s1	-16.6%
O[C@H]1COC2C1OC[C@@H]2O (some centres undefined)	-2.02%
CC(C)(C)C(=O)NCCCNc1ccc([N+](=O)[O-])cc1	4.14%
C=CCc1cccc2cc(C(=O)Nc3ccc(CC(=O)O)cc3)c(=O)oc12	-7.68%
CC1(C)NC(C(=O)O)Cc2c1[nH]c1ccccc21 (centres undefined)	7.2%
